V-ATPase pH: yeast V-ATPase proton transport regulation by pHLuorin. 350,000 tested, 0.37% active. S. cerevisiae, pHLuorin cytosolic pH fluorescence. AID 504577. response, % at 10 µM; in the data active means response mostly above about 7.3%, no sharp cut-off; inactive means mostly below about 5.4%; further: actives read high
NALP3 yeast inh: inhibitors of NALP3 inflammasome in yeast. Yeast reconstituted NLRP3/ASC/caspase-1, beta-gal luminescence, 24 h. inhibition, % at 10 µM. 330,000 tested, 0.39% active;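 active means inhibition of 50% or more; inactive means inhibition below 50%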;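 further: plate controls were induced DMSO wells for no effect and uninduced yeast grown without galactose for full effect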
Rce1 inh: yeast Ras-converting enzyme inhibition | 290,000 tested, 0.27% active | yeast membranes, quenched prenylated peptide cleavage fluorescence | calls only;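 active means fall in fluorescence gain of 50% or more versus controls, with final raw signal at or below 3038400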;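 further: plate controls were neutral control wells for no effect and wells lacking membranes for full effect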
Yeast superoxide: yeast age-related superoxide inhibition as caloric restriction mimetic | superoxide response (% of plate mean), % at 10 µM | S. cerevisiae aged cells, superoxide DHE fluorescence; active compounds read low | 330,000 tested, 0.18% active;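 active means superoxide response under a set limit, about three screen SD below normal, cut at about 65% in these data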;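 further: yeast aged for seven days with compound at 30 °C before DHE staining; 100% = average MFI of all compound-treated wells on the plate with controls excluded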
PERK inh: blocks human PERK kinase | Q9NZJ5 | CHO PERK-DD fusion, SEAP luminescence translation reporter | inhibition, % at 5.6 µM | 220,000 tested, 0.17% active | AID 1416;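 active means inhibition above the mean inhibition of all tested compounds plus 3 SD, set separately per screening campaign, cut at about 2.9% in these data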;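 further: PERK kinase domain activated by AP20187 dimerizer at 100 nM; 0% = DMSO with dimerizer and 100% = rapamycin at 8.4 µM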
NALP1 yeast inh: inhibitors of NALP1 inflammasome in yeast. inhibition, % at 10 µM. S. cerevisiae NALP1/ASC/caspase-1 growth, X-gal OD620, 72 h. AID 2071. 280,000 tested, 0.61% active; in the data active means inhibition mostly above about 24%, no sharp cut-off; inactive means mostly below about 32%
V-ATPase pH SP: modulates yeast V-ATPase proton transport; shares compounds with V-ATPase pH; S. cerevisiae pHLuorin cytosolic pH; response, % at 10 µM; 980 tested, 2% active; AID 602197; in the data active means response above about 24%;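 further: plate controls were vehicle wells for no effect and positive control wells for full effect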
Active calls of the source: *. The list is not random: actives were taken first. Their share in the collection is about 1.6%.

What do the screens show for `CCCCCCCCNC(=O)c1cccnc1SCC(=O)Nc1ccccc1OC`?
V-ATPase pH: 16*; NALP3 yeast inh: 3; Rce1 inh: inactive; Yeast superoxide: 98; PERK inh: 0; NALP1 yeast inh: 19; V-ATPase pH SP: -8

What do the screens show for `COC(=O)C1CCCN1S(=O)(=O)c1ccc([N+](=O)[O-])cc1` (stereo unspecified)?
V-ATPase pH: -1; NALP3 yeast inh: 8; Rce1 inh: inactive; Yeast superoxide: 95; NALP1 yeast inh: 17

Results for CCCCCCSc1nsc(NC(C)=O)n1 ?
V-ATPase pH: 11*; NALP3 yeast inh: 23; Rce1 inh: inactive; Yeast superoxide: 113; PERK inh: 1; NALP1 yeast inh: 26; V-ATPase pH SP: 4

What do the screens show for `Cn1c(=O)c(-c2cc(Br)ccc2N)nc2ccccc21`?
V-ATPase pH: -1; NALP3 yeast inh: 30; Rce1 inh: inactive; Yeast superoxide: 109; PERK inh: -1; NALP1 yeast inh: 11; V-ATPase pH SP: 5

Results for COc1ccc(OCc2nn3c(-c4ccccn4)nnc3s2)cc1 ?
V-ATPase pH: 9.5*; NALP3 yeast inh: 4; Rce1 inh: inactive; Yeast superoxide: 123; PERK inh: -2; NALP1 yeast inh: 6; V-ATPase pH SP: 2

What do the screens show for `O=C(c1ccc(Cl)cc1)[C@@H]1[C@@H]2C(=O)N(c3ccccc3)C(=O)[C@@H]2C2c3ccccc3C=NN21` (stereo partly specified)?
V-ATPase pH: 10*; NALP3 yeast inh: -7; Rce1 inh: inactive; Yeast superoxide: 83; PERK inh: -1; NALP1 yeast inh: 34; V-ATPase pH SP: -2

What do the screens show for `Cc1noc(NS(=O)(=O)c2ccc(NC(=O)/C=C/c3ccccc3)cc2)c1C`?
V-ATPase pH: 13*; NALP3 yeast inh: 1; Yeast superoxide: 104; V-ATPase pH SP: 4

What do the screens show for `Cc1ccc2oc(C(=O)N(C)Cc3ccc(C)o3)c(C)c2c1`?
V-ATPase pH: 12*; NALP3 yeast inh: 23; Rce1 inh: inactive; Yeast superoxide: 120; NALP1 yeast inh: 10; V-ATPase pH SP: 69*

Results for Cc1ccc(C(=O)CCC(=O)NC2=NCCS2)cc1 ?
V-ATPase pH: 2; NALP3 yeast inh: 15; Yeast superoxide: 82; V-ATPase pH SP: -2

Results for CCn1c(SCC(=O)NCC(=O)Nc2ccc(F)cc2)nnc1-c1cccs1 ?
V-ATPase pH: 8.6*; NALP3 yeast inh: 4; Rce1 inh: inactive; Yeast superoxide: 104; PERK inh: 0; NALP1 yeast inh: 12; V-ATPase pH SP: -6

How did COc1ccc2nc(NC(=O)c3ccccc3O)sc2c1 do in these assays?
V-ATPase pH: -2; NALP3 yeast inh: 24; Rce1 inh: inactive; Yeast superoxide: 99; NALP1 yeast inh: 20

Results for CCOC(=O)CCC(=O)Nc1ccccc1C(N)=O ?
V-ATPase pH: 7.7*; NALP3 yeast inh: -3; Rce1 inh: inactive; Yeast superoxide: 97; PERK inh: 1; NALP1 yeast inh: 6; V-ATPase pH SP: -8

How did Nc1ccccc1NC1=CC(=O)CC(c2ccco2)C1 (stereo unspecified) do in these assays?
V-ATPase pH: 11*; NALP3 yeast inh: 8; Rce1 inh: inactive; Yeast superoxide: 97; PERK inh: 0; NALP1 yeast inh: 7; V-ATPase pH SP: 1

How did COc1cccc(CNC(=O)c2cc(S(=O)(=O)N3CCCCC3)ccc2C)c1 do in these assays?
V-ATPase pH: -1

Results for O=S1(=O)CCN(CCc2ccccc2)CC1 ?
V-ATPase pH: 1

How did CC(C)(C)C(=O)Nc1ccccc1C(=O)NCCC(=O)Nc1ccccc1 do in these assays?
V-ATPase pH: 11*; NALP3 yeast inh: 15; Rce1 inh: inactive; Yeast superoxide: 86; V-ATPase pH SP: -1

Results for Cn1nc(C(=O)N2CCN(c3ccc(Cl)cc3)CC2)c2c1-c1ccccc1S(=O)(=O)C2 ?
V-ATPase pH: 8.6*; NALP3 yeast inh: -2; Rce1 inh: inactive; Yeast superoxide: 117; NALP1 yeast inh: 4; V-ATPase pH SP: -6

What do the screens show for `O=c1cc(-c2ccco2)nc(-c2cccs2)o1`?
V-ATPase pH: 9.5*; NALP3 yeast inh: -2; Rce1 inh: inactive; Yeast superoxide: 95; PERK inh: 2; NALP1 yeast inh: -14; V-ATPase pH SP: 4

What do the screens show for `Cc1cc2nc(-c3ccc(SCC(=O)Nc4ccc(S(=O)(=O)N5CCCC5)cc4)nc3)[nH]c2cc1C`?
V-ATPase pH: 0; NALP3 yeast inh: 45; Rce1 inh: inactive; Yeast superoxide: 108; PERK inh: 0; NALP1 yeast inh: 34

From PubChem
